The results in this text go back to PubChem BioAssay (NCATS).

Molecules are shown by their SMILES. Inconclusive results are not listed. Activity calls are given as the source filed them. Calls follow the shape of the dose curve; as a rule, active = well fitted inhibition curve with a large enough effect; inconclusive = small, poorly fitted or top-dose-only effect; inactive = no such curve, though single readings can be large or run the other way.

This assay can be described thus: Counterscreen qHTS for small molecule stabilizers of the endoplasmic reticulum resident proteome: GLuc-NoTag assay (AID 1508627).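 Also: SH-SY5Y cells given compound then 100 nM thapsigargin to empty ER calcium.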 The conditions noted are these: Gaussia luciferase NoTag secretion counterscreen, luminescence, thapsigargin 100 nM for final 4 h; series mostly up to 76.4 µM. An outline of the steps:
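Luminescence of Gaussia luciferase secreted into the medium (coelenterazine, 0.07x final, unlysed cells) was the read-out. Human SH-SY5Y neuroblastoma cells constitutively secreting untagged GLuc received compound for 19 h, then 100 nM thapsigargin for 4 h.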
Regarding `C[C@H](N)CN1CCc2ccc(Br)cc21`, the call was inactive.
With `c1ccc2c(N3CCNCC3)cccc2c1`, the outcome was inactive.
The same measure for `N#C/C(=C/c1ccc(O)c(O)c1)C(N)=S`: “inactive”; for `Nc1ccc(CCN2CCN(c3cccc(C(F)(F)F)c3)CC2)cc1`: “inactive”; for `COc1ccc2c(c1)C13CCCCC1C(C2)N(C)CC3` (stereo not drawn): “inactive”.
As to `CN1CC[C@@]2(C)c3cc(OC(=O)Nc4ccccc4)ccc3N(C)[C@@H]12`, the outcome was inactive.
As to `CN1C2CCC1CC(OC(c1ccccc1)c1ccccc1N)C2` (stereo not drawn), the molecule was classed as inactive.
Turning to `Clc1ccc(N2CC3CCC(C2)N3)nn1`, the call was inactive.
